# Laboratory results reported in the supplement of paper PMC6555819.
# Columns and labels:
# Assay in all cases: PBM binding z-score (relative to random genomic background probes); higher = stronger binding; sequences stand for … in GC…GCGATTGACAGCGTAGAATGAAGG
# [1] = test system: RARb homodimer (NR concentration 270 nM)
# Method in brief: (§1)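 Antibodies against each partner of ligand-free nuclear receptor dimers (one per run) detected binding on custom Agilent 4×180K protein-binding microarrays after 1 h incubation. The double-stranded probes had 34-nt variable regions carrying direct-repeat seeds, single-nucleotide variants, half-site ablations and random human genomic background sequences. Binding z-scores, from regression-normalized fluorescence, use the random background probes as reference.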
# [2] = test system: RARg:RXRa (NR concentration 270 nM, RXRa partner concentration 90 nM)
# Method in brief: as §1
# [3] = test system: RARg homodimer (NR concentration 270 nM)
# Method in brief: as §1
# [4] = test system: RXRa DBDmut IVT, anti-RXR (DBD mutation: RXRa K156A/R161A, NR concentration 90 nM)
# Method in brief: as §1
# [5] = test system: RXRa homodimer (NR concentration 180 nM)
# Method in brief: as §1
# [6] = test system: THRa:RXRa (NR concentration 90 nM, RXRa partner concentration 90 nM)
# Method in brief: as §1
# [7] = test system: THRa homodimer (NR concentration 90 nM)
# Method in brief: as §1
# [8] = test system: VDR homodimer (NR concentration 270 nM)
# Method in brief: as §1
Sequence,PBM binding z-score [1],PBM binding z-score [2],PBM binding z-score [3],PBM binding z-score [4],PBM binding z-score [5],PBM binding z-score [6],PBM binding z-score [7],PBM binding z-score [8]
TAGCCTAGGTGATGCGGGCCAGTATAGTGTCGGC,-0.307,-0.331,-0.372,-1.62,-0.304,-0.285,-0.885,-1.22
CTCAAAAGGTCGGTTGAGGTGAGTATACGGATAA,2.58,2.78,2.85,0.765,2.66,5.22,1.15,0.384
AGAACGAGGACACGCTGAGTTGATAGCAGAGTAG,0.357,0.807,1.74,0.835,-0.00543,3.15,2.29,1.14
AGAATGAGGTTATACGTAGATCAGGGAGGAAAGT,0.93,1.79,1.27,1.87,2.27,2.24,0.817,1.09
CAAACTAGGTCAAGAGGTCAAAGTGCGCTTCCCG,5.69,8.27,7.86,3.2,8.67,4.46,2.56,4.83
ACTAGTTGGTCAGCAGAGGTCACACACAATTCGG,5.13,5.03,5.13,1.14,5.43,4.52,2.95,3.3
ATCTCTAGATAAAGTTCAGTGAAAGATCGATAGA,1.84,1.4,2.06,0.839,0.79,0.243,-0.14,1.66
ACTCGGAGGACAAAGGTCAGAGCGACGCCAGTGA,4.63,6.19,5.38,1.24,5.37,3.66,0.5,1.18
ACTAGCACGCCAAGGGTCACTCAAGATTAGTCCG,3.93,3.88,3.91,1.02,3.73,2.86,0.515,1.49
TGAATGAGGTTAAAGATCAGCGAACGTGGCGTCG,0.498,2.34,1.26,1.56,3.59,2.39,0.17,0.749
AGAAGGAGGGCAATGAGTTGATAGCACGGGTGGC,1.51,0.896,1.46,0.955,0.646,0.385,0.339,2.51
ATCGAAAGGTCGTGAGGTGAGTAAACAGAAAGGC,2.71,4.68,4.11,1.25,4.91,3.31,1.1,0.838
CCTACTGGCCCATTCAGAGGTCATTGATCATATG,3.64,2.97,2.56,0.948,3.56,3.04,1.71,3.87
ATATGTAGGTTAACGGTCATTCAGGTTGGTTCGC,2.72,2.13,2,1.34,1.88,1.62,0.747,1.84
TCTTGTAGATCAAGCAGGTTAAGAGAGCCTGAGT,0.0574,-0.24,-0.296,0.088,0.168,0.276,-0.531,-0.291
CGTACTGGGCCAAGGTCATTGATCAGTCAAAGCA,3.36,3.89,3.26,1.57,3.05,3.42,2.56,3.55
ATAACAAGGTGATCGTGAGGTCGTTGATACTAAC,1.58,2.43,1.23,0.955,1.76,3.48,2.31,2.78
AATACAGGGTCATCGTGGGCCAGAGTACGCACAG,3.78,5.59,4.97,3.19,6.45,4.44,1.46,3.9
CCTTACGGGTCATGGTTATAGCACGGGTGGTACG,3.03,4.4,3.82,0.187,4.81,2.67,-0.082,0.582

Sequence,PBM binding z-score [1],PBM binding z-score [2],PBM binding z-score [3],PBM binding z-score [4],PBM binding z-score [5],PBM binding z-score [6],PBM binding z-score [7],PBM binding z-score [8]
AGAATGAGGTTATACGTAGATCCGGGAAGAAAGT,0.443,1.39,0.944,1.78,1.82,1.94,0.512,0.912
CCTATTAGTTGACCATATGGGCAACCGAAGCTCG,0.53,0.405,0.481,0.486,0.208,0.00602,0.303,0.527
CGCCAAAGTTCAACTAAGGTAACGTAAAGCACGC,4.29,5.87,6.48,4.67,4.49,5.24,2.11,3.81
CCAGACAGGTGAGAAGGAAACTCAGCCTCGATTA,-0.0325,0.209,0.469,-0.203,0.154,-0.307,0.13,-0.0277
CAGCCTAGGTCAGGGCCAGTGTAGGAGGAACGTT,2.75,2.76,3.69,-0.674,1.58,2.17,0.608,-0.169
TCTAATTGGTCAAAGGTCACACACTCGAAATGCG,4.96,7.28,6.41,2.51,8.16,4.13,2.44,3.16
ACTAGTTGGTCAGGTGAGGTCACACACAATTCGG,4.31,4.16,4.17,1.23,4.21,4.85,5.01,4.61
CCTAACGGGTCACTGACAGGTTATAGCATTTGGA,2.94,5.4,4.16,1.48,4.09,2.46,-0.159,0.931
CGTCCAAGGTCAGAGCGGTCAGTGAATGCCGAGT,4.33,5.22,6.15,2.61,3.84,3.6,1.54,2.42
CCTCGTTGGTCAGGAGGTCACACACCGGATATGA,4.36,5.12,4.22,0.642,4.63,3.54,2.26,2.22
AGTCAGAGTTCAGGACGAGGTAACGTAAAGCACG,2.72,4.62,4.28,3.5,3.59,3.79,1.53,3.75
TCTTGTAGATCAGCAGGCTAAGAAAGCTGGCCAA,-0.81,-0.564,-0.754,0.38,-0.261,-0.424,-1.21,-0.475
AGAACGAGGGCACGCTGAATTGATAGCAGAGTAG,0.888,1.78,2.36,1.73,1.18,1.53,-0.215,0.542
TCTGCTAGGTCAACGATCGTCAGCTAATCTGCTA,2.88,4.06,4.96,0.835,2.44,2.6,0.335,-0.498
ATCTCTAGGTAAGACACAGTTCAGTGAAGAACGC,1.33,0.686,0.694,0.59,0.755,0.849,0.689,1.37
CCTATTCGTTGACCATAAGGGCAACCGAAGCTCG,2.14,1.16,1.04,0.173,0.704,1.85,1.57,0.974
CGTCCAAGTTCAACTAAGGTAACGTAAAGCACGC,2.73,3.63,3.97,4.54,2.79,5.06,2.45,4.43
AGAATGAGGTTACCAATGATCAGGGAAACGCTTG,0.796,2.23,1.63,0.994,2.62,2.61,0.788,0.0566
TCTAGTTGGTCAAAGGTCCCACACTCGAAATGCG,1.47,1.55,1.05,1.26,1.75,0.71,0.58,0.39

Sequence,PBM binding z-score [1],PBM binding z-score [2],PBM binding z-score [3],PBM binding z-score [4],PBM binding z-score [5],PBM binding z-score [6],PBM binding z-score [7],PBM binding z-score [8]
ATCGAGAGGTCGACGAGGTGAGTATACACCGTTT,1.94,3.1,2.85,1.07,3.46,3.58,0.777,1.52
GCTATTAGTTTAAAGGGCAACCGAATGATTCTCG,2.38,1.36,1.44,1.56,1.05,0.923,0.375,0.916
TCATGTAGGTAAACAGGTGAAAGTCCGTAAGTTA,0.722,0.133,0.0838,0.975,0.516,0.578,0.226,-0.0362
CGAACTAGGTCATTGACCGGACAGTGAATAGTAA,2.74,4.42,4.59,2.25,2.82,2.57,0.878,1.18
TCTCGGAGGACACGGAGGTCAGAGCTTTCCAGAG,3.7,3.54,3.91,0.792,2.47,3.34,1.77,2
TCTAGCAGGCCAGAGGGTCACTCAGGAGGTACGG,2.75,2.62,1.67,0.0347,2.54,1.74,-0.132,0.271
CGAACTAGGTCATTGACAGGAAAGTGAATAGTAA,2.15,3.65,3.62,2.19,2.61,2.27,0.512,0.797
CATACAGGGTCAGGTAGGCCAGAGTAGGGACGGC,3,4.2,4.14,0.816,4.12,2.93,0.964,1.14
TCTTGTAGATCAATCAGGTTAAGAAAGCCTGAGT,0.194,0.0482,-0.074,0.724,0.241,1.02,0.308,0.0655
GCTTGTAGATCAAGGTCAAGAAAGACTAAGCTAA,3.18,3.61,3.42,1.03,3.6,3.36,1.74,1.37
CAAACTACGTCAAGAGGTCAAAGTCCGCTTCCCG,4.32,5.45,4.73,2.5,6.72,3.72,1.78,4.48
TCTATTAGTTGAAGGGCAATCGACGAGTCCGTTT,0.87,0.355,0.467,1.61,0.559,0.0989,-0.0938,1.42
TCGAGTAGGTTACCAATGGGGCCTTCAGCTTTCT,0.0421,0.0942,-0.234,0.173,0.293,-0.167,-0.919,-0.944
TAGCCTAAGTCAGATCGGGCCAGTATACGCTATA,-0.342,-0.329,-0.306,-0.669,-0.25,1.43,-0.221,-0.691
GCAGACAGGTGAAACGCAGGTAACTCCGGGTGGC,0.0338,0.702,-0.185,-0.71,0.572,1.32,-0.603,-0.791
ACAGACACGTGATGAAGGTAACTCAGGCTATCAT,-0.0735,0.142,0.316,0.207,0.38,0.724,0.228,-0.42
CAAACTAGGTCAAGAGGTGAAAGTCCGCTTCCCG,4.18,5.62,5.36,1.5,4.52,3.58,1.67,0.973
CCTATTAGTTGACCATAAAGGCAACCGAAGCTCG,0.622,0.557,0.504,0.578,0.337,0.39,0.543,0.626
AGAATGAGGTTATACGCAGATCAGGGAAGAAAGT,0.779,1.67,0.985,1.47,2.3,2.22,0.465,0.945
